From the OligoGym collection

Target: HIST2H3A
Assay: pooled miR-30 sensor sort-seq; sequence = guide strand
Settings: shRNA

First: TTAAAGTCCTGCGCGATCTCGC
Second: AAGTCCTGCGCGATCTCGCGTA
The sensor-assay potency score (higher = more potent) of the first is higher: -0.191 for the first, -1.16 for the second.

Compared with TTGCGGATCAGCAGCTCCGTGG, TGGACTTCTGGTAGCGCCGGAT is higher in sensor-assay potency score (higher = more potent): -1.49 for the first, -1.34 for the second.

Going from TCCGTCTTAAAGTCCTGCGCGA to TTGCCGCCGGTCGACTTGCGAG, the sensor-assay potency score (higher = more potent) falls from -1.2 to -1.63.

Going from TAATGGTCACGCGCTTGGCGTG to TCTCGCGTACCAGCCGCTGGAA, the sensor-assay potency score (higher = more potent) falls from -1.65 to -1.89.

First: TTGGGCATAATGGTCACGCGCT
Second: TGGATGGCGCACAGGTTCGTGT
The sensor-assay potency score (higher = more potent) of the first is higher: -0.549 for the first, -1.93 for the second.

Target: HKR1
Assay: as above
Settings: shRNA

Compared with TACTTTGTCTGTTTCCTCTAGA, TTTGGTATCTAGCAATGGCTGA is lower in sensor-assay potency score (higher = more potent): 0.778 for the first, -0.389 for the second.

Going from TTTGACTCCTTGATAAAGCCTG to TACCAGTACAGTCTCATGCATA, the sensor-assay potency score (higher = more potent) falls from -0.108 to -0.938.

Compared with TTAAGGTTTGACTTCAGGCTAA, TAACTTAGCACAAAAGCCTTGC is higher in sensor-assay potency score (higher = more potent): 0.0194 for the first, 0.138 for the second.

Going from TTGATGAGGACTGACATACTGC to TTGACTCCTTGATAAAGCCTGG, the sensor-assay potency score (higher = more potent) falls from -0.174 to -0.606.

Going from TTGATTTCTCCAAATCCTGAGA to ATAAACTTGAAAACAGCTGAGA, the sensor-assay potency score (higher = more potent) rises from -0.892 to -0.36.

Compared with TTGACTTCCACGTAAAGCCTCG, TTAACTTAGCACAAAAGCCTTG is higher in sensor-assay potency score (higher = more potent): -0.345 for the first, -0.326 for the second.
